In the library only some 2.7% were active in any assay of this set; here they are far more common.
HEK293 tox: cytotoxicity counter-screen for GLP-1 receptor inverse agonists. 410,000 tested, 0.13% active. Potency, µM (top dose mostly 38.3 µM), inactives show at the highest dose activity change, negative = inhibition, hits mostly inhibitors. AID 624418. HEK293 cAMP-luciferase reporter cells, luminescence, 24 h;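 also: loss of luciferase light is scored as toxicity; % is scaled to controls: 0 for no effect and ±100 for the full control effect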
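Luminescence readout: signal drop marks cytotoxicity. Plated cells grew 12 h at 37 °C, 5% CO2, received 23 nL compound for 24 h, then got luciferase reagent, read after 12 min at RT.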
mIDH1 inhibitor: inhibitors of human mutant IDH1 R132H. O75874. IDH1-R132H enzyme, NADPH consumption, diaphorase/resazurin fluorescence. Potency, µM (top dose mostly 76.6 µM), for the others: at the highest dose activity change, negative = inhibition, hits mostly inhibitors. 390,000 tested, 0.093% active. AID 602179; also: % is scaled to controls: 0 for no effect and ±100 for the full control effect; nearly all actives have a fitted effect of over 65% in size
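IDH1-R132H (0.5 ug/mL dispensed) in pH 7.5 Tris buffer was preincubated 30 min with compound, then given a substrate mix of 0.016 mM NADPH and 2 mM alpha-KG for 80 min at room temperature; remaining NADPH was read by diaphorase/resazurin fluorescence.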
GLP-1R agonist: activates the human GLP-1 receptor | HEK293 GLP-1R CRE-luciferase, luminescence, 4-6 h; cells express a hypersensitive GLP-1R form | P43220 | AID 624172 | 380,000 tested, 0.007% active | Potency, µM (top dose mostly 45.6 µM), for inactives: top-dose activation, actives largely listed as activators; also: % of control where 0% means no effect
TrxR1 substrate: rat thioredoxin reductase 1 substrate activity. O89049. purified TrxR1 substrate turnover, NADPH consumption readout. Potency, µM (doses to about 114 µM), without a hit: top-dose activity change, negative = substrate turnover. 390,000 tested, 0.01% active. AID 588456; also: % is scaled to controls: 0 for no effect and ±100 for the full control effect; nearly all actives have a fitted effect of over 50% in size
Target sequence (O89049 whole entry, looked up): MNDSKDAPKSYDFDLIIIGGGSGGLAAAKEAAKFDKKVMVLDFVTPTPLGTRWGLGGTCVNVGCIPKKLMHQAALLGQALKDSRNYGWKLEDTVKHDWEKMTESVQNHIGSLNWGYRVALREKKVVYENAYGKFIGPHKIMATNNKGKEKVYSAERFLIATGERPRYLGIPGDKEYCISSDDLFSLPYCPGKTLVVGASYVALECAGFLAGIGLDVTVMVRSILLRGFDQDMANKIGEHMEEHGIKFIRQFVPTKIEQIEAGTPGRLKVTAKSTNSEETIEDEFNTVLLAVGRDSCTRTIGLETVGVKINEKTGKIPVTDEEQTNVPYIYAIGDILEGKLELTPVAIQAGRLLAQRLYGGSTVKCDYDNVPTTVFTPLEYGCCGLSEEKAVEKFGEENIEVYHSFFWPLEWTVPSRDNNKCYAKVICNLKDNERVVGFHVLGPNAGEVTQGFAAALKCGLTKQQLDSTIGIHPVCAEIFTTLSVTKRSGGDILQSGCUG
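Rat TrxR1, dispensed at 90 nM, was prereduced with 400 uM NADPH (final) for 5 min at ~22 deg C, then incubated with compound 15 min before 400 uM selenite. A first-read NADPH fluorescence drop versus no-compound background flagged substrates.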
TrxR1 inh: blocks rat thioredoxin reductase 1 | O89049 | recombinant rTrxR1, NADPH fluorescence consumption, selenite substrate | Potency, µM (doses to about 114 µM), inactives show at the highest dose activity change, negative = inhibition, hits mostly inhibitors | 390,000 tested, 1% active | AID 588453; also: % is scaled to controls: 0 for no effect and ±100 for the full control effect; nearly all actives have a fitted effect of over 65% in size
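Rat TrxR1 (90 nM in the dispensed reagent) was pre-reduced with 400 uM NADPH for 5 min at room temperature, then incubated with compound for 15 min. After 400 uM selenite was added, NADPH fluorescence (Ex 340/Em 450 nm) was followed for 8 min.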
GLP-1R inv ag: GLP-1 receptor (human) inverse agonism | Potency, µM (highest dose often 38.3 µM), for the others: at the top dose activity change, negative = inhibition, usual class: inhibitors | HEK293 GLP-1R CRE-luciferase, luminescence, 24 h; GLP-1R form is constitutively active | AID 624417 | P43220 | 410,000 tested, 1.6% active; also: % is scaled to controls: 0 for no effect and ±100 for the full control effect; nearly all actives have a fitted effect of over 55% in size
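GLP-1R inverse agonism mode: basal reporter luminescence in engineered HEK293 cells measured after one day of compound exposure at 37 deg C, with a 12 min room-temperature detection step.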
Starred values were filed as active, the others as inactive; [ ] = dose if it differs, or a comment. Calls follow the shape of the dose curve; as a rule, active = well fitted curve in the direction sought with a large enough effect; inconclusive = small, poorly fitted or top-dose-only effect, or another doubt; inactive = no such curve, though single readings can be large; an effect the other way counts as inactive or inconclusive. Potency is read from the fitted curve at half-maximal effect.

For Cc1ccc(/C=C/C(=O)Nc2ccc(S(N)(=O)=O)cc2)o1 the results were HEK293 tox 6%, mIDH1 inhibitor 2%, GLP-1R agonist -1%, TrxR1 substrate 4%[57.1 µM], TrxR1 inh 5µM* and GLP-1R inv ag 7%.
`CCc1ccc(CN2CCC(Oc3ccc(C(=O)N4CCCCC4)cc3)CC2)cc1` gave HEK293 tox inconclusive, mIDH1 inhibitor 0%, GLP-1R agonist 8%, TrxR1 substrate 7%, TrxR1 inh inconclusive and GLP-1R inv ag inconclusive.
For CCC(C(=O)Nc1ccc(C(=O)OC)cc1)n1c(=O)c(-c2ccccc2NC(C)=O)nc2ccccc21 (configuration not stated) the results were HEK293 tox -14%, mIDH1 inhibitor 2%, TrxR1 substrate -3%, TrxR1 inh 8% and GLP-1R inv ag 0%.
Screening CS(=O)(=O)c1ccc(NC(=O)COc2ccccc2C(=O)Nc2ccccc2)cc1 returned TrxR1 substrate -1% and TrxR1 inh 12%.
CN1CC[C@H](CN2c3ccccc3Sc3ccccc32)C1 was read as GLP-1R agonist -2%, TrxR1 substrate 4% and TrxR1 inh 5%.
`Cc1nn(C(C)C(=O)NCCCN2CCCCCC2)c(=O)c2c1sc1ccccc12` (configuration not stated) gave HEK293 tox 5%, mIDH1 inhibitor 1%, GLP-1R agonist -2%, TrxR1 substrate 2%, TrxR1 inh 50µM* and GLP-1R inv ag -15%.
Screening COCOCCn1cc(CN2CCS(=O)(=O)N(Cc3ccc(-c4ccc(Cl)c(Cl)c4)cc3)C(C)C2=O)nn1 (configuration not stated) returned HEK293 tox -26%, mIDH1 inhibitor -8%, GLP-1R agonist 0% and GLP-1R inv ag 11µM*.
Screening CCCN(C(=O)c1cc2c(s1)-c1ccccc1SC2)c1ccccc1F returned HEK293 tox 0%, TrxR1 substrate 33%, TrxR1 inh 55% and GLP-1R inv ag 11µM*.
CCCCNC(=O)CS(=O)Cc1nc(-c2cccc(C)c2)oc1C (configuration not stated) was read as HEK293 tox -11%, mIDH1 inhibitor -5%, GLP-1R agonist 12%, TrxR1 substrate 6%[57.1 µM], TrxR1 inh 1%[57.1 µM] and GLP-1R inv ag -7%.
Screening Cc1ccccc1S(=O)(=O)N1[C@@H](c2ccc(Cl)cc2)C(C(=O)O)=CC[C@H]1c1ccc(Cl)cc1 returned HEK293 tox -18%, mIDH1 inhibitor -13%, GLP-1R agonist 2%, TrxR1 substrate -8%, TrxR1 inh -2% and GLP-1R inv ag 8.9µM*.
`COc1cccc(NC(=O)C(NCC2CCCCC2)c2ccccc2)c1` (configuration not stated) gave HEK293 tox -7%, mIDH1 inhibitor -1%, GLP-1R agonist 8%, TrxR1 substrate -3%, TrxR1 inh 11% and GLP-1R inv ag 10µM*.
`CN1c2ccccc2C(O)=C(C(=S)Nc2ccccc2)S1(=O)=O` gave HEK293 tox 0%, mIDH1 inhibitor 13%, GLP-1R agonist -5%, TrxR1 substrate inconclusive, TrxR1 inh inconclusive and GLP-1R inv ag -14%.
For O=c1c(C(c2c(O)nc3n(c2=O)CCS3)c2cccc3ccccc23)c(O)nc2n1CCS2 the results were HEK293 tox 2%, mIDH1 inhibitor 6%, GLP-1R agonist 4%, TrxR1 substrate -8%, TrxR1 inh 11µM* and GLP-1R inv ag -16%.
Screening CC(=O)NNC(=O)CSc1nnc(-c2ccccc2)c(-c2ccccc2)n1 returned HEK293 tox 4%, mIDH1 inhibitor 7%, GLP-1R agonist 17%, TrxR1 substrate -4%, TrxR1 inh inconclusive and GLP-1R inv ag 5%.
For Cc1ccc(S(=O)(=O)C(CNC(=O)C(=O)NCCc2ccccc2)c2cccs2)cc1 (configuration not stated) the results were HEK293 tox 0%, mIDH1 inhibitor 3%, TrxR1 substrate -32%[57.1 µM], TrxR1 inh -26%[57.1 µM] and GLP-1R inv ag -12%.
For CCOC(=O)C(=CNc1ccc(Cl)cn1)C(=O)OCC the results were HEK293 tox 1%, mIDH1 inhibitor 4%, GLP-1R agonist 12%, TrxR1 substrate 2%[57.1 µM], TrxR1 inh 0%[57.1 µM] and GLP-1R inv ag 42%.
`Cc1ccc(CNC(=O)c2ccc([N+](=O)[O-])o2)cc1` gave HEK293 tox -14%, mIDH1 inhibitor 2%, GLP-1R agonist -7%, TrxR1 substrate 3%, TrxR1 inh -21% and GLP-1R inv ag 0%.
For CCn1nc(C)c2c(-c3ccccc3)cc(=O)n(C(C)C(=O)Nc3cc(C)ccc3C)c21 (configuration not stated) the results were HEK293 tox 26%, mIDH1 inhibitor 16%, TrxR1 substrate -2%[57.1 µM], TrxR1 inh 14%[57.1 µM] and GLP-1R inv ag 12%.
Screening O=C1c2cccnc2C(=O)N1c1nc(-c2ccccc2)cs1 returned TrxR1 substrate 10% and TrxR1 inh 7%[0.0914 µM].
CC[N+]1(CC)CCC(=C(c2ccccc2)c2ccccc2)C1C (configuration not stated) was read as GLP-1R agonist -1%.
`CCCOc1ccc(-c2nonc2NC(=O)c2ccco2)cc1OCCC` gave HEK293 tox 0%, mIDH1 inhibitor -6%, TrxR1 substrate 1%, TrxR1 inh 2% and GLP-1R inv ag -8%.
`CCN(C(=O)c1cc2c(=O)[nH]c3ccc(C)cc3c2s1)c1ccc(F)cc1` gave HEK293 tox -4%, mIDH1 inhibitor -6%, GLP-1R agonist 25%, TrxR1 substrate 1%[57.1 µM], TrxR1 inh 23%[57.1 µM] and GLP-1R inv ag 1%.
CC(C)(C)n1ncc2c(=O)n(Cc3ccc(OC(F)(F)F)cc3)cnc21 was read as TrxR1 substrate -10% and TrxR1 inh 0%.

Source: PubChem
